Test results as given in the supplement of paper PMC9694430.

Assays:
Test in all cases: thermal shift delta Tm vs DMSO control; higher = stronger stabilization (binding)
Conditions in all cases: 12.5 µM; protein concentration 2 µM
[1] = test system: LOC_OS02G45750-cb003
Method in brief: (§1)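 Rice kinase domain constructs were expressed in E. coli, purified, and tested by differential scanning fluorimetry with compound added in DMSO. Each well of a 96-well plate held 19.5 μl of 2 μM kinase in 100 mM potassium phosphate pH 7.5, 150 mM NaCl, 10% glycerol and 5 × SYPRO Orange, and fluorescence was read from 25°C to 95°C at 0.05°C/s. The melting temperature shift is the mean of triplicates, taken against protein with DMSO alone after Boltzmann fitting.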

[2] = test system: LOC_OS02G54510-cb004
Method in brief: as §1

[3] = test system: LOC_OS03G04050-cb001
Method in brief: as §1

[4] = test system: LOC_OS03G12390-cb001
Method in brief: as §1

[5] = test system: LOC_OS03G27990-cb004
Method in brief: as §1

[6] = test system: LOC_OS03G50450-cb001
Method in brief: as §1

[7] = test system: LOC_OS03G50810-cb003
Method in brief: as §1

[8] = test system: LOC_OS04G35114-cb001
Method in brief: as §1

[9] = test system: T1, LOC_OS04G38480-cb003
T1 sequence (whole entry): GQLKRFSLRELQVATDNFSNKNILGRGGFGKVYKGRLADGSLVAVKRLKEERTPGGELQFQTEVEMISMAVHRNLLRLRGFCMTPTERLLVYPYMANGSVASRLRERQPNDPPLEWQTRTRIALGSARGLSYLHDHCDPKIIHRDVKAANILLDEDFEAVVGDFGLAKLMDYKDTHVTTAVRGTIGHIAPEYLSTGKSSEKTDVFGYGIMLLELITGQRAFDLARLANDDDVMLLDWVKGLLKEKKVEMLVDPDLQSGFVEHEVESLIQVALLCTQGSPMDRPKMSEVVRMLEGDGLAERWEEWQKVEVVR
Method in brief: as §1

[10] = test system: T2, LOC_OS04G41100-cb001
T2 sequence (whole entry): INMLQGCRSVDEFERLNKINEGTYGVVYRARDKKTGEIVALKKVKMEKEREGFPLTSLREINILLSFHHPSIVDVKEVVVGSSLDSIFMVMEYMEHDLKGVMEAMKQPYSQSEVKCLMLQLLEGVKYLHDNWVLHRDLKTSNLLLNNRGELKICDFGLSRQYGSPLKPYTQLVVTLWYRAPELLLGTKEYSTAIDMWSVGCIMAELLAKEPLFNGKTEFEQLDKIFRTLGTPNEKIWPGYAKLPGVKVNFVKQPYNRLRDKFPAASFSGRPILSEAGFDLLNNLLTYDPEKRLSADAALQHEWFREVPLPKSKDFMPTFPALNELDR
Method in brief: as §1

[11] = test system: LOC_OS04G57630-cb004
Method in brief: as §1

[12] = test system: LOC_OS05G07850-cb002
Method in brief: as §1

[13] = test system: LOC_OS05G16824-cb004
Method in brief: as §1

[14] = test system: LOC_OS05G28520-cb001
Method in brief: as §1

[15] = test system: LOC_OS05G30820-cb001
Method in brief: as §1

[16] = test system: LOC_OS05G43570-cb004
Method in brief: as §1

[17] = test system: LOC_OS06G16330-cb003
Sequence of LOC_OS06G16330-cb003 (as listed by the source): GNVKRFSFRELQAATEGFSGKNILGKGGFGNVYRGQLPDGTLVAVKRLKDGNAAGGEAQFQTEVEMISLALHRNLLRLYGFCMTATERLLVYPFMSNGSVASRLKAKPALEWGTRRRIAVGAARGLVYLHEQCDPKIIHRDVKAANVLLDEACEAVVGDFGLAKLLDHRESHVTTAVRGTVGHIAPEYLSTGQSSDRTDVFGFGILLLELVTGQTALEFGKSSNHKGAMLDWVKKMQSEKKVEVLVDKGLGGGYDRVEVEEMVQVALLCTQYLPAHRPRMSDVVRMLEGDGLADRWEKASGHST
Method in brief: as §1

[18] = test system: T3, LOC_OS06G22820-cb001
T3 sequence (whole entry): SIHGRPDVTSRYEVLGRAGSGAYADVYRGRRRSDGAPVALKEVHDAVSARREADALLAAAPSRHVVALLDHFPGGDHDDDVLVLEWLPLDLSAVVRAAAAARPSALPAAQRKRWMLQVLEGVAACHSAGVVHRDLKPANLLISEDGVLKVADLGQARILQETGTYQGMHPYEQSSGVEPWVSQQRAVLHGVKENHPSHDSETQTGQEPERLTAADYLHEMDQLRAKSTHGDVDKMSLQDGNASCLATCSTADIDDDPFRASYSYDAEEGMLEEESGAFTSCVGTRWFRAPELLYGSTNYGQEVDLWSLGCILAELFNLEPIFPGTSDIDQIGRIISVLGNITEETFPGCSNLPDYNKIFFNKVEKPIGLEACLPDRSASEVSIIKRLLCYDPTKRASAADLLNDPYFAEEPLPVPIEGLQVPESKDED
Method in brief: as §1

[19] = test system: LOC_OS07G06570-cb004
Method in brief: as §1

[20] = test system: LOC_OS07G07230-cb001
Method in brief: as §1

| Structure (SMILES) | thermal shift delta Tm [1] [°C] | thermal shift delta Tm [2] [°C] | thermal shift delta Tm [3] [°C] | thermal shift delta Tm [4] [°C] | thermal shift delta Tm [5] [°C] | thermal shift delta Tm [6] [°C] | thermal shift delta Tm [7] [°C] | thermal shift delta Tm [8] [°C] | thermal shift delta Tm [9] [°C] | thermal shift delta Tm [10] [°C] | thermal shift delta Tm [11] [°C] | thermal shift delta Tm [12] [°C] | thermal shift delta Tm [13] [°C] | thermal shift delta Tm [14] [°C] | thermal shift delta Tm [15] [°C] | thermal shift delta Tm [16] [°C] | thermal shift delta Tm [17] [°C] | thermal shift delta Tm [18] [°C] | thermal shift delta Tm [19] [°C] | thermal shift delta Tm [20] [°C] |
| --- | --- | --- | --- | --- | --- | --- | --- | --- | --- | --- | --- | --- | --- | --- | --- | --- | --- | --- | --- | --- |
| CC(C)(C#N)c1ccc(N2C(=O)OCc3cnc4ccc(-c5cnc6ccccc6c5)cc4c32)cc1 | 0.62 | 0.01 | 0.55 | 0.2 | 0.32 | 0.21 | 0.32 | 1.01 | 0.8 | 0.2 | 0.16 | 1.96 | -0.65 | 0.5 | 0.58 | 0.71 | 0.44 | 0.89 | 1.76 | 0.63 |
| C[C@H](NC(=O)c1c(N)nn2cccnc12)c1cc2cccc(C#Cc3cnn(C)c3)c2c(=O)n1-c1ccccc1 | 1.18 | 0.33 | 0.47 | -0.11 | 0.46 | 0.63 | 0.32 | 0.21 | 1.13 | 0.04 | -0.07 | 0.09 | 2.93 | 0.27 | 0.07 | 0.11 | -0.63 | 0.3 | 1.69 | 0.62 |
| CC(C)(C)c1cnc(CSc2cnc(NC(=O)C3CCNCC3)s2)o1 | 0.84 | 0.08 | 0.58 | 0.18 | 0.11 | 0.05 | 0.57 | 0.29 | 0.55 | 10.7 | -0.47 | 0.35 | -1.08 | 0.48 | 0.47 | 0.31 | 0.18 | 2.84 | 0.7 | -0.01 |
| Cc1cc(Nc2cc(Cl)nc(Oc3ccc([N+](=O)[O-])cc3)n2)n[nH]1 [Autophinib] | 1.3 | 0.33 | 0.63 | 0.34 | 0.56 | 0.75 | 0.7 | 0.47 | 1.06 | 1.26 | -0.11 | 0.97 | -0.37 | 0.34 | 0.1 | 0.13 | 0.35 | 0.51 | 1.89 | 0.73 |
| Cn1cc(-c2ccc3nnc(C(F)(F)c4ccc5ncccc5c4)n3n2)cn1 | 0.26 | -0.14 | 0.41 | 0.23 | -0.02 | 0.07 | 0.22 | 0.35 | 0.98 | 0.6 | 0.16 | 1.31 | 0.65 | 0.54 | 0.28 | 0.51 | 1.54 | 0.92 | 1.14 | -0.03 |
| FC(F)(F)c1ccc(Nc2nc3ccc(Oc4ccnc(-c5ncc(C(F)(F)F)[nH]5)c4)cc3[nH]2)cc1 [Raf265 derivative] | 1.97 | 0.28 | 0.92 | 1.89 | 0.72 | 1.24 | 1.68 | 0.2 | 2.16 | 1.09 | 1.36 | 0.46 | 7.37 | 1.01 | 0.29 | 1.6 | 1.16 | 0.73 | 1.65 | 0.27 |
| O=C(Nc1c[nH]nc1-c1nc2ccc(CN3CCOCC3)cc2[nH]1)NC1CC1 | 8.3 | 2.96 | 1.22 | 7.72 | 6.08 | 3.92 | 6.02 | 5.39 | 3.78 | 8.54 | 3.7 | 14.2 | 14.9 | 0.46 | 4.77 | 1.2 | 10.7 | 0.86 | 0.71 | 0.15 |
| Cn1cc(/C=C2\C(=O)Nc3cccnc32)c2ccccc21 | 11.3 | 0.63 | 0.83 | 3.11 | 1.64 | 4 | 3.46 | 6.79 | 3.05 | 0.74 | 2.07 | 9.12 | 10.2 | 0.86 | 0.81 | 0.41 | 7.67 | 0.62 | 1.66 | 0.42 |
| CNCc1ccc(-c2cc(-c3nc(-c4ccc(S(=O)(=O)C(C)C)cc4)cnc3N)on2)cc1 | 2.46 | 0.28 | 0.32 | 0.54 | 0.33 | 0.34 | 0.97 | 4.33 | 1 | 0.22 | 0.75 | 6.99 | -0.05 | 0.89 | 0.64 | 0.33 | 0.7 | 0.87 | 1.23 | 0.32 |
| CNC(=O)c1cc(Oc2ccc(NC(=O)Nc3ccc(Cl)c(C(F)(F)F)c3)cc2)ccn1 [Sorafenib] | 4.5 | 1.47 | 0.48 | 1.7 | 0.3 | 1.22 | 1.02 | 1.71 | 3.55 | 0.99 | 2.09 | 9.44 | 1.37 | -0.04 | 0.65 | 1.2 | 2.66 | 1.5 | 1 | -0.34 |
| O=C1c2c(O)cc(O)cc2OC(c2ccc(O)c(O)c2)C1O (stereo not given) [Taxifolin (Dihydroquercetin)] | 0.74 | -0.16 | 0.4 | 0.47 | 0.2 | 0.2 | 0.08 | 0.29 | 0.17 | 0.5 | 0.11 | 3.32 | -0.02 | 0.61 | 0.75 | -0.08 | -0.04 | 0.59 | 0.96 | 0.52 |
